Compound activity as filed in PubChem BioAssay.
USP8 block – inhibitors of human USP8 deubiquitinase; Ubiquitin carboxyl-terminal hydrolase 8 (Homo sapiens), P40818; purified USP8, Ub-rhodamine cleavage fluorescence, 30 min; inhibition, % at 20 µM; 47,000 tested, 4.2% active
Target sequence (P40818 whole entry, looked up): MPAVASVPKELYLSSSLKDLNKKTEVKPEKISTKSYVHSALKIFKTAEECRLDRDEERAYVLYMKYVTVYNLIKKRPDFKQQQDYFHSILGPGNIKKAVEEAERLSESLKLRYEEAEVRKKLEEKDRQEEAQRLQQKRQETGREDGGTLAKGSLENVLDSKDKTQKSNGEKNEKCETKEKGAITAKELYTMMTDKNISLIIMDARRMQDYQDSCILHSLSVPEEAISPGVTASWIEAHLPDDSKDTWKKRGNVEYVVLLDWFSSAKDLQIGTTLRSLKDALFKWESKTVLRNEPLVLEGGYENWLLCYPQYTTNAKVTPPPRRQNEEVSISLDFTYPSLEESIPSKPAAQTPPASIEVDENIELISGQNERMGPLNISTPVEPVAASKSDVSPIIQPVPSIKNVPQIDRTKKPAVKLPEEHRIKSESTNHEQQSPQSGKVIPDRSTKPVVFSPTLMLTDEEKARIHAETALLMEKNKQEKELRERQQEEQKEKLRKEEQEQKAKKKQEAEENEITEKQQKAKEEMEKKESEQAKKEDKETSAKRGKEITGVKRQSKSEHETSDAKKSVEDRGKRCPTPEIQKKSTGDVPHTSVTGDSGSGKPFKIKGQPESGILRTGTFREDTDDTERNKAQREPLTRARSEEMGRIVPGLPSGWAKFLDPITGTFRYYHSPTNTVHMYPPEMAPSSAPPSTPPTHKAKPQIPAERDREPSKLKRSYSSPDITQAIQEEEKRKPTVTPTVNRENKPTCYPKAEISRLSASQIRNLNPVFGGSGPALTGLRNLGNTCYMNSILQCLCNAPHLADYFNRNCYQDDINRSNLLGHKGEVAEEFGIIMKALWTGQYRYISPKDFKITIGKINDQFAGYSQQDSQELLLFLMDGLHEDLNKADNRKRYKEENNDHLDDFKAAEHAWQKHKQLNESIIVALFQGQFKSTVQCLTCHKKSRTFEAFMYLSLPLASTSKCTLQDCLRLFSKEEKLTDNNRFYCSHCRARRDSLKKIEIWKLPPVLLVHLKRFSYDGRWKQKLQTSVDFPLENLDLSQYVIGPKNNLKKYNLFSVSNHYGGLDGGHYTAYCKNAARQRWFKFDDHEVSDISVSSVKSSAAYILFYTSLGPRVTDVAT
USP10 block – inhibitors of human USP10 deubiquitinase; purified USP10, Ub-rhodamine fluorescence, 60 min; inhibition, % at 20 µM; 47,000 tested, 1.1% active
UCHL1 block – inhibitors of human UCHL1 deubiquitinase; Ubiquitin carboxyl-terminal hydrolase isozyme L1 (Homo sapiens), P09936; inhibition, % at 20 µM; 47,000 tested, 0.2% active; AID 1645859, 2021; purified UCHL1, Ub-rhodamine cleavage fluorescence
USP7 block – inhibitors of human USP7 deubiquitinase; Ubiquitin carboxyl-terminal hydrolase 7 (Homo sapiens), Q93009; purified USP7, Ub-rhodamine cleavage fluorescence; inhibition, % at 20 µM; 47,000 tested, 0.3% active; AID 1645854, 2021
Starred values were filed as active, the others as inactive. Compounds with a hit are over-represented: about 5% of the library has one in this group of screens. No stated cut-off is given here; in the data, active means inhibition above about 30%; inactive means the rest.

SMILES | USP8 block | USP10 block | UCHL1 block | USP7 block
O=c1[nH]c2c(cc1CNCc1cccnc1)c(-c1cccc(F)c1)nn2-c1ccccc1 | 68* | -4 | -3 | -4
Cc1ccc(-n2cc(C(=O)NCc3ccccn3)nn2)cc1C | 15 | 3 | 5 | 5
CCOC(=O)c1cc2c(ccn2C)n1CC(=O)N(Cc1ccc(OC)cc1)c1ccc(F)cc1 | 17 | -10 | -3 | 0
O=C(CC1C(=O)N(Cc2ccccc2)c2nc3ccccc3n21)NCCc1ccccc1 (stereo unspecified) | 17 | 9 | 3 | 3
O=C(COc1ccccc1-c1nnc(-c2ccccc2)o1)NCc1ccccc1Cl | -47 | 1 | 0 | 3
O=C1Nc2ccccc2C(=O)C1C(c1ccc(Cl)cc1)C1C(=O)Nc2ccccc2C1=O (stereo unspecified) | 34* | 54* | 12 | 10
COc1cc(Cl)c(NC(=O)C2Cc3ccccc3N2C(=O)c2ccccc2)c(OC)c1 (stereo unspecified) | -8 | 36* | 1 | 1
O=C(Cn1c(=O)n(Cc2ccc3c(c2)OCO3)c(=O)c2ncccc21)NCc1ccco1 | 13 | -3 | -2 | -2
O=C(COC(=O)c1cc2c(s1)CCC2)c1ccc2[nH]c(=O)[nH]c2c1 | 70* | 4 | 7 | -22
COc1ccc(OC)c2c(C)cc(N3CC(C)CC(C)C3)nc12 (stereo unspecified) | 98* | 15 | 22 | -33
COc1ccc(C(C)C)cc1S(=O)(=O)Nc1cccc(C)n1 | 14 | 0 | 6 | 6
COc1cc(C2CCN(C(=O)c3ccc(Cl)cc3)CC2)on1 | 1 | 0 | 0 | -4
COc1cc(Cl)c(C)cc1-n1cc(C(=O)c2cc(Cl)ccc2O)cc(C#N)c1=O | 5 | -7 | -26 | -13
CN1[C@@H](CCC(=O)N2CCN(c3ccccn3)CC2)CNC(=O)[C@@H]2[C@H]1CCN2C1CCCCC1 | 39* | 0 | 8 | -14
COc1ccc(CCN2COc3c(cc(Cl)c4cccnc34)C2)cc1OC | 97* | 19 | 31* | -27
Cc1ccc(S(=O)(=O)N2CCCn3c(CN4CCCCC4)nnc3C2)cc1 | -274 | 0 | 2 | -3
Cc1nn(-c2cccc(C(F)(F)F)c2)c2c1C(c1ccccc1)N1C=C(Cl)C=C(Cl)C1=N2 (stereo unspecified) | -106 | 0 | -1 | 3
CCOc1ccc(NC(=O)Cn2c(=O)n(CCCCCC(=O)NCc3ccc(F)cc3)c(=O)c3sccc32)cc1 | 69* | 51* | 6 | 29
CCN1CCc2nc(NC(=O)COc3ccc(Nc4ccccc4)cc3)sc2C1 | 79* | 4 | 7 | 6
COc1cc2ccccc2cc1C(=O)Nc1ccccc1-c1nc2ccccc2[nH]1 | 10 | 6 | 8 | 11
O=C(c1ccccc1F)N1CCN(Cc2noc(-c3ccccc3)n2)CC1 | -9 | -1 | 0 | -1
O=C(Cc1cc(-c2ccccc2)on1)NCc1ccc(Cl)cc1 | 36* | 12 | 0 | 16
CC(=O)Nc1ccc(S(=O)(=O)Nc2cncc(C(=O)NCc3ccc4c(c3)OCO4)c2)cc1 | 6 | -2 | 3 | 7
Cn1cc(S(=O)(=O)Nc2cnn(Cc3cccc(Cl)c3)c2)cn1 | 77* | 4 | 6 | -3
Cn1c(=O)c2ccc(C3CN(C(=O)CC4CCCC4)CCO3)nc2n(C)c1=O (stereo unspecified) | 11 | 0 | 2 | 6
SMILES | USP8 block | USP10 block | UCHL1 block | USP7 block
COc1ccc2c(c1)c(CC(=O)Nc1ccc3c(c1)OCCO3)c(C)n2C(=O)c1ccc(Cl)cc1 | 5 | 8 | 4 | -2
Cc1nc(-n2cccc2)sc1C(=O)NC1CCCC1 | -13 | -1 | -2 | -4
COc1cc2c(c(OC)c1OC)-c1ccc(N3CCN(Cc4ccc5c(c4)OCO5)CC3)c(=O)cc1[C@@H](NC(C)=O)CC2 | 45* | -9 | 2 | 2
O=C1NC[C@@H](CCC(=O)N2CCCC2)N2C[C@@H](NCc3ccccc3)C[C@@H]12 | 0 | -2 | -2 | 30*
O=S(=O)(Nc1ccc(Oc2ncnc3cc(Cl)ccc23)nc1)c1ccc(S(=O)(=O)c2ccccc2)s1 | -15 | 45* | 3 | 16
CC(=O)Nc1cc(C(=O)NC2CCCC2)c2ccc(C)nc2c1 | 34* | -7 | 4 | -9
CSc1ccccc1NC(=O)c1nnn2cc(C)[nH]c(=O)c12 | -198 | -1 | 1 | 0
Cc1ccc(N2CC(c3nnc(NC(=O)CCc4ccccc4)s3)CC2=O)cc1C (stereo unspecified) | -1 | 17 | -2 | 0
Cc1cc(C)nc(-n2ncc(C#N)c2NC(=O)c2ccc(Br)cc2)n1 | 44* | -2 | -15 | -12
Cc1ccccc1CNC(=O)c1cc2occc2c(Nc2ccc(F)cc2)n1 | 55* | 24 | 2 | 11
O=[N+]([O-])c1ccccc1C(c1c[nH]c2ccccc12)c1c[nH]c2ccccc12 | 82* | -3 | 6 | -4
CCOc1ccc(C(=O)CCC(=O)Nc2cccc(S(=O)(=O)Nc3cccc(Cl)c3)c2)cc1 | 0 | 33* | 1 | 6
Cc1cccc(NC(=O)c2cnn3c4c(cnc23)CCCCC4)c1C | -26 | -3 | -1 | 2
CC(C)(C)C(=O)[C@@H]1[C@@H](C(=O)c2ccc3c(c2)OCO3)[C@@]2(C(=O)Nc3ccccc32)[C@H]2c3ccccc3C=CN12 | 93* | 16 | 21 | -15
COc1ccc(-c2nnc(NC(=O)CSc3ccc(C)cc3)o2)cc1 | -315 | -2 | -2 | 3
COc1ccc(NC(=O)Cc2cc(OC)c(OC)c(OC)c2)cc1S(=O)(=O)Nc1ccc(Br)cc1 | -10 | 3 | 6 | 2
CCc1nc2sc(C(C)C)nn2c1S(=O)(=O)N1CCCCCC1 | 5 | 0 | 0 | -35
O=C(CN1CCN(Cc2ccc3c(c2)CCO3)CC1)c1c[nH]c2ccccc12 | -6 | -9 | -11 | -12
CCC(=O)Nc1nc2c(C)cc(NS(=O)(=O)c3ccc(NC(C)=O)cc3)cc2s1 | 10 | 1 | 4 | 4
CN(C)S(=O)(=O)c1ccc(N/C=C/c2ncc(C(F)(F)F)cc2Cl)cc1 | 27 | -3 | 1 | -1
Clc1ccc2ncc(-c3nnnn3-c3ccc4ccccc4c3)c(-c3ccccc3)c2c1 | 9 | 4 | 5 | -20
Cc1ccccc1NC(=O)Cn1cccc(-c2nc(-c3ccccc3)no2)c1=O | 28 | 0 | -5 | 4
Cc1cc(=O)n2c3c(c4c(cc13)c(CO)cc(=O)n4C)OC2 | 40* | 6 | 6 | 0
COc1cc2c(cc1OC)CC(=O)N(Cc1c(F)cccc1Cl)C=C2 | 37* | 1 | 3 | 0
Cn1c(=O)n(CC(=O)Nc2ccc(F)c(Cl)c2)c(=O)c2ccccc21 | 16 | 12 | 0 | 6
COc1ccccc1NC(=O)c1c(O)c2cccnc2n(-c2ccccc2)c1=O | 33* | -1 | 0 | 6
O=C(CCc1ccccc1)Nc1cc(F)c2nc(N3CCOCC3)ccc2c1 | 46* | -2 | -2 | -5
Cc1ccccc1NC(=O)N1CC[C@@H]2CN(CCc3ccccc3)S(=O)(=O)[C@@H]2CC1 | -6 | -1 | -4 | -7
O=C(NCCCN1CCc2ccccc2C1)c1cc2c(s1)CS(=O)(=O)C2 | 46* | -11 | -6 | 0
